Results: PubChem BioAssay AID1159580 (chemical genetic matrix, 2015)
Among all 5,500 compounds or so, about 2,000 (36%) were called active. About 18% were inconclusive and are not listed. Cut-off read from the data, not from the text of the source: active = normalized growth mostly below about 0.91 (no sharp cut-off); inconclusive = no clear call, values can overlap the other calls; inactive = mostly above about 0.92. The list shows a part of the results.

Assay: chemical genetic growth profiling, strain panel (AID 1159580);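 note: tested at 20 µM; growth read once vehicle control cultures reached saturation at 30 °C; 1 = growth at the plate median or of vehicle wells; lower values mean less growth of the strain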
Conditions: growth OD
[1] = S. cerevisiae deletion strains, locus YAL013W, strain DEP1, hits give low values
[2] = S. cerevisiae deletion strains, locus YDR150W, strain NUM1, hits give low values
[3] = S. cerevisiae deletion strains, locus YJR075W, strain HOC1, hits give low values
[4] = S. cerevisiae deletion strains, locus YMR263W, strain SAP30, hits give low values
[5] = S. cerevisiae deletion strains, locus YNL128W, strain TEP1, hits give low values
[6] = S. cerevisiae deletion strains, locus YNL153C, strain GIM3, hits give low values
[7] = S. cerevisiae deletion strains, locus YNL322C, strain KRE1, hits give low values
[8] = S. cerevisiae deletion strains, locus YPL241C, strain CIN2, hits give low values

Measured: normalized growth

O=C1NCN(c2ccccc2)C12CCN(CCCC(c1ccc(F)cc1)c1ccc(F)cc1)CC2
inactive: [1] 1.01 | S. cerevisiae deletion strains, locus YAL040C, strain CLN3, hits give low values 0.995 | S. cerevisiae deletion strains, locus YCL061C, strain MRC1 (second series), hits give low values 1 | [2] 0.987 | S. cerevisiae deletion strains, locus YDR363W, strain ESC2, hits give low values 0.992 | S. cerevisiae deletion strains, locus YER002W, strain NOP16, hits give low values 1.03 | [3] 0.998 | [4] 1 | [5] 1.05 | [6] 0.982 | S. cerevisiae deletion strains, locus YNL197C, strain WHI3, hits give low values 1.09 | S. cerevisiae deletion strains, locus YNL224C, strain SQS1, hits give low values 1.07 | [7] 1 | S. cerevisiae deletion strains, locus YOR083W, strain WHI5 (second series), hits give low values 1.09 | [8] 1

O=C1c2ccccc2C(=O)N1CN1CCC(O)(c2ccc(Cl)cc2)CC1
inactive: [1] 0.975 | S. cerevisiae deletion strains, locus YBR229C, strain ROT2, hits give low values 0.982 | S. cerevisiae deletion strains, locus YDL101C, strain DUN1, hits give low values 0.988 | S. cerevisiae deletion strains, locus YDL134C, strain PPH21, hits give low values 1.01 | [2] 1.01 | S. cerevisiae deletion strains, locus YEL061C, strain CIN8, hits give low values 0.991 | S. cerevisiae deletion strains, locus YGR078C, strain PAC10, hits give low values 0.981 | S. cerevisiae deletion strains, locus YGR229C, strain SMI1, hits give low values 0.999 | S. cerevisiae deletion strains, locus YHR030C, strain SLT2, hits give low values 0.953 | S. cerevisiae deletion strains, locus YHR087W, strain rtc3, hits give low values 0.99 | S. cerevisiae deletion strains, locus YJR043C, strain POL32, hits give low values 0.966 | [3] 0.987 | S. cerevisiae deletion strains, locus YKL190W, strain CNB1, hits give low values 1.01 | S. cerevisiae deletion strains, locus YLR039C, strain RIC1, hits give low values 0.988 | S. cerevisiae deletion strains, locus YLR058C, strain SHM2 (second series), hits give low values 0.978 | S. cerevisiae deletion strains, locus YLR085C, strain ARP6, hits give low values 1.06 | S. cerevisiae deletion strains, locus YLR262C, strain YPT6, hits give low values 0.93 | S. cerevisiae deletion strains, locus YML094W, strain GIM5, hits give low values 1.02 | S. cerevisiae deletion strains, locus YMR219W, strain ESC1, hits give low values 0.993 | [4] 0.926 | [5] 0.987 | [6] 1.02 | S. cerevisiae deletion strains, locus YNL298W, strain CLA4 (second series), hits give low values 0.974 | [7] 0.985 | S. cerevisiae deletion strains, locus YNR030W, strain Alg12, hits give low values 0.991 | S. cerevisiae deletion strains, locus YPL055C, strain LGE1, hits give low values 0.947 | [8] 1.01 | S. cerevisiae deletion strains, locus YPR135W, strain CTF4, hits give low values 0.94 | S. cerevisiae strains, strain wild type, hits give low values 0.992
